The supplement of paper PMC10477191
± gives the standard deviation of the averaged measurements.

Test system: Drosophila virilis antennal basiconic sensillum AB3
Test: odor-evoked OSN spike response (post minus pre-stimulus); higher = stronger neuronal excitation
Details: odor dilution: 10^-4
Procedure: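 Single sensillum recordings from antennal basiconic sensilla of D. virilis. A 500 ms pulse of odorant (10^-4 in mineral oil or DMSO) was delivered; the response is the change in spike frequency between the 1 s pre- and post-stimulus windows (spikes/s).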

| SMILES | odor-evoked OSN spike response [spikes/s] |
| --- | --- |
| CC(C)=O [acetone] | 92.2 ± 20 |
